Measured values as given in PubChem BioAssay AID1159580 (chemical genetic matrix, 2015).
“And” between values parts separate entries of the source, which are not always exact repeats. Equal values may be shown once. Hit rate of the full screen: of about 5,500 compounds, about 2,000 (36%) were called active. Not shown: some 18% with an inconclusive outcome. No stated cut-off is given here; in the data, active means normalized growth mostly below about 0.91 (no sharp cut-off); inconclusive means no clear call, values can overlap the other calls; inactive means mostly above about 0.92. The list shows a part of the results.

Test: chemical genetic growth profiling, strain panel (AID 1159580);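 further: tested at 20 µM; growth read once vehicle control cultures reached saturation at 30 °C; 1 = growth at the plate median or of vehicle wells; lower values mean less growth of the strain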
Settings: S. cerevisiae deletion strains, growth OD

Measured: normalized growth

CN1Cc2c(N)cccc2C(c2ccccc2)C1 (centres undefined)
inactive: locus YAL013W, strain DEP1, hits give low values 1.01 | locus YAL021C, strain ccr4, hits give low values 0.991 | locus YAL026C, strain drs2, hits give low values 0.997 | locus YAL030W, strain snc1, hits give low values 0.996 | locus YAL040C, strain CLN3, hits give low values 0.991 | locus YBL061C, strain skt5, hits give low values 1.01 | locus YBR009C, strain hhf1, hits give low values 1.02 | locus YBR021W, strain FUR4, hits give low values 1.01 | locus YBR023C, strain chs3, hits give low values 1.02 | locus YBR171W, strain sec66, hits give low values 1.02 | locus YBR229C, strain ROT2, hits give low values 1.01 | locus YBR231C, strain swc5, hits give low values 1 | locus YBR279W, strain paf1, hits give low values 1.03 | locus YCL011C, strain gbp2, hits give low values 1 | locus YCL016C, strain dcc1, hits give low values 0.997 | locus YCL029C, strain bik1, hits give low values 1 | locus YCL061C, strain MRC1 (second series), hits give low values 0.989 | locus YCL069W, strain vba3, hits give low values 1.01 | locus YCR088W, strain abp1, hits give low values 1.01 | locus YDL005C, strain med2, hits give low values 1 | locus YDL035C, strain GPR1, hits give low values 1.02 | locus YDL040C, strain nat1, hits give low values 1.01 | locus YDL074C, strain BRE1, hits give low values 0.993 | locus YDL101C, strain DUN1, hits give low values 1.01 | locus YDL134C, strain PPH21, hits give low values 1.01 | locus YDL185W, strain tfp1, hits give low values 1.01 | locus YDL192W, strain arf1, hits give low values 1.02 | locus YDR001C, strain nth1, hits give low values 1.01 | locus YDR069C, strain doa4, hits give low values 1.02 | locus YDR101C, strain arx1, hits give low values 1.01 | locus YDR137W, strain rgp1, hits give low values 1.01 | locus YDR150W, strain NUM1, hits give low values 1 | locus YDR159W, strain sac3, hits give low values 1 | locus YDR162C, strain NBP2, hits give low values 1.02 | locus YDR195W, strain ref2 1.02 | locus YDR297W, strain sur2, hits give low values 1.01 | locus YDR318W, strain mcm21, hits give low values 1.02 | locus YDR334W, strain swr1, hits give low values 1.01 | locus YDR335W, strain msn5, hits give low values 1.02 | locus YDR363W, strain ESC2, hits give low values 0.963 | locus YDR388W, hits give low values 1.02 | locus YDR392W, strain spt3, hits give low values 0.938 | locus YDR502C, strain sam2, hits give low values 1.01 | locus YEL003W, strain gim4, hits give low values 1.01 | locus YEL037C, strain rad23, hits give low values 1.01 | locus YEL061C, strain CIN8 (second series), hits give low values 1 | locus YEL061C, strain CIN8, hits give low values 1 | locus YER002W, strain NOP16, hits give low values 1.01 | locus YER015W, strain faa2, hits give low values 1.02 | locus YER016W, strain bim1, hits give low values 1.01 | locus YER110C, hits give low values 1.02 | locus YER111C, strain swi4, hits give low values 1.01 | locus YER155C, strain BEM2 (second series), hits give low values 1.01 | locus YER155C, strain BEM2, hits give low values 1.01 | locus YER167W, strain BCK2, hits give low values 1.02 | locus YFR010W, strain ubp6, hits give low values 1.03 | locus YGL078C, strain dbp3, hits give low values 1 | locus YGL086W, strain mad1, hits give low values 0.999 | locus YGL167C, strain pmr1, hits give low values 1.01 | locus YGL173C, strain kem1, hits give low values 1.02 | locus YGL227W, strain vid30, hits give low values 1.01 | locus YGL240W, strain doc1, hits give low values 1.02 | locus YGL248W, strain PDE1, hits give low values 0.991 | locus YGL253W, strain hxk2, hits give low values 1 | locus YGR078C, strain PAC10, hits give low values 0.991 | locus YGR135W, strain pre9, hits give low values 1.04 | locus YGR229C, strain SMI1, hits give low values 1.02 | locus YGR252W, strain gcn5, hits give low values 1 | locus YHR013C, strain ard1, hits give low values 0.995 | locus YHR027C, strain rpn1, hits give low values 1.02 | locus YHR030C, strain SLT2, hits give low values 1.01 and 1.07 | locus YHR079C, strain IRE1 (second series), hits give low values 1.01 | locus YHR079C, strain IRE1, hits give low values 0.985 | locus YHR094C, strain hxt1, hits give low values 1.02 | locus YHR129C, strain ARP1, hits give low values 1.01 | locus YHR142W, strain chs7, hits give low values 1.01 | locus YHR200W, strain rpn10, hits give low values 1.02 | locus YIL066C, strain RNR3, hits give low values 1 | locus YIL073C, strain SPO22, hits give low values 1.08 | locus YIL125W, strain kgd1, hits give low values 1.01 | locus YIR030C, strain dcg1, hits give low values 1.01 | locus YJL092W, strain hpr5, hits give low values 1.01 | locus YJL095W, strain BCK1 (second series), hits give low values 1.01 | locus YJL095W, strain BCK1, hits give low values 0.983 and 0.981 | locus YJL115W, strain asf1, hits give low values 1.02 | locus YJL129C, strain trk1, hits give low values 1 | locus YJL134W, strain LCB3, hits give low values 1.01 | locus YJL154C, strain vps35, hits give low values 1.01 | locus YJL164C, strain tpk1, hits give low values 0.981 | locus YJL166W, strain qcr8, hits give low values 1.01 | locus YJL168C, strain set2, hits give low values 1.01 | locus YJL187C, strain SWE1 (second series), hits give low values 0.983 | locus YJR043C, strain POL32, hits give low values 0.973 | locus YJR066W, strain TOR1, hits give low values 0.933
